# Test results reported in ChEMBL document CHEMBL1961873, “Compounds: GSK PKIS; Assays: Nanosyn kinase panel” (2012).
# Values joined by “and” are separate entries in the source; they are usually repeats but may differ in a detail not shown here. Identical values can stand only once.
# Tested on: T1, Receptor-type tyrosine-protein kinase FLT3 (Homo sapiens), P36888 [D835Y]
# T1 sequence (whole entry): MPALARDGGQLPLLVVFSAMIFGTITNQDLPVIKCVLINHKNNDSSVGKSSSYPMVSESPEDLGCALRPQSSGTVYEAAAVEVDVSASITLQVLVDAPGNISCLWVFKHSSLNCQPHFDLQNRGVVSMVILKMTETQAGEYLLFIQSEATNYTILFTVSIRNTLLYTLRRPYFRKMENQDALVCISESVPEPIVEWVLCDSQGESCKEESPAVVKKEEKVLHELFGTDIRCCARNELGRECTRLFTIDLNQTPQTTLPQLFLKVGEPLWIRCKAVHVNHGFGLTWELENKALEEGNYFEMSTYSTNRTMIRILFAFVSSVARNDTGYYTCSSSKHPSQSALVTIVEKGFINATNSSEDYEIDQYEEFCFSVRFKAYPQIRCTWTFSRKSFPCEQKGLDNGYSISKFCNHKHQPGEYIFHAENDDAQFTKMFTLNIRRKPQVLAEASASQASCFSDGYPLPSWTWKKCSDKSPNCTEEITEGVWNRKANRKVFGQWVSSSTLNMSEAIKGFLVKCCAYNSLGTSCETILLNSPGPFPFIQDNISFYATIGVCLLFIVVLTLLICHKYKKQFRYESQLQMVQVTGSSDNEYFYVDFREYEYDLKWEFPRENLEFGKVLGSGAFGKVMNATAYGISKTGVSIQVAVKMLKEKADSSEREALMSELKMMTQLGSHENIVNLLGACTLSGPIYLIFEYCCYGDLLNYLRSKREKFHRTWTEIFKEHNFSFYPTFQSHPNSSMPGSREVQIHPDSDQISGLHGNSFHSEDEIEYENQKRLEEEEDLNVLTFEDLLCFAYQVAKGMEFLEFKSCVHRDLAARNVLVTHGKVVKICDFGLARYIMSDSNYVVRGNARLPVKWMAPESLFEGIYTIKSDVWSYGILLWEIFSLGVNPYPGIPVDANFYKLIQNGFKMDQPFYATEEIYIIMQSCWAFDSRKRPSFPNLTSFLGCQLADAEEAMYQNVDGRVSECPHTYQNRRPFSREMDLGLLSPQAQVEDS
# Settings: at 0.1 µM
row,Structure (SMILES),inhibition
1,CC1=C(C(=O)Nc2ccc3[nH]nc(C)c3c2)C(c2ccc(C(F)(F)F)cc2)CC(=O)N1 (configuration not stated),0.37%
2,COc1cc(N2CCN(C(C)C)CC2)ccc1Nc1nc(Nc2cccc3ncccc23)c2cc[nH]c2n1,1.05%
3,COc1cc(Nc2ncc(-c3ccccc3)o2)cc(OC)c1,5.63%
4,COc1cccc(Nc2nccc(-c3cnn4ncccc34)n2)c1,16.7%
5,O=C(Nc1n[nH]c2nnc(-c3cccnc3)cc12)C1CC1,0.49%
6,CN1CCN(Cc2ccc(-c3cc4ncnc(Nc5ccc(OCc6cccc(F)c6)c(Cl)c5)c4s3)o2)CC1,-3.92% and 0.13%
7,CCCNc1cccc(-n2ncc3c(N/N=C/c4ccncc4)ncnc32)c1,7.74%
8,CS(=O)(=O)Nc1ccc(-c2ccc3c(NC(=O)C4CC4)n[nH]c3c2)cc1,1.14%
9,COc1cccc(-n2ncc3c(N/N=C/c4ccc(C(=O)NCCN(C)C)cc4)ncnc32)c1,30.8%
10,O=C(O[C@H]1CN[C@H](C#Cc2cc3ncnc(Nc4ccc(OCc5cccc(F)c5)c(Cl)c4)c3s2)C1)N1CCOCC1,-1.46%
11,O=C(O[C@H]1CN[C@H](C#Cc2cc3ncnc(Nc4ccc5c(cnn5Cc5ccccc5)c4)c3s2)C1)N1CCOCC1,-5.14%
12,CCn1c(-c2nonc2N)nc2cncc(C(=O)NCCNC)c21,-3.83%
13,O=C(O[C@H]1CN[C@H](C#Cc2cc3ncnc(Nc4ccc5c(ccn5Cc5cc(F)ccc5F)c4)c3s2)C1)N1CCOCC1,-5.8%
14,c1ccc(-c2n[nH]cc2-c2ccnc(-c3ccc(OCCn4ccnc4)cc3)c2)nc1,2.71%
15,COc1cc2c(cc1Nc1nc(Nc3cccc(F)c3C(N)=O)c3cc[nH]c3n1)N(C(=O)CN1CCN(C(C)C)CC1)CC2,-4.8%
16,CNC(=O)c1cncc(/C=C/c2ccccc2C)c1,-2.2%

row,Structure (SMILES),inhibition
1,N#Cc1cccc(Nc2ncc(-c3ccccc3)o2)c1,3.75%
2,CCN1CCC(C(=O)Nc2n[nH]c3nnc(-c4cccc(F)c4F)cc23)CC1,-1.16%
3,Nc1nonc1-c1nc2cnccc2n1C1CC1,2.73% and -0.79%
4,O=C1Nc2ccccc2/C1=C1\CCc2cc(O)ccc21,27.1%
5,Fc1ccc(Nc2nccc(-c3c(-c4ccc(C(F)(F)F)cc4)nn4ncccc34)n2)cc1F,0.57%
6,CCS(=O)(=O)c1ccc(OC)c(Nc2ncc(-c3cccc(F)c3)o2)c1,17.6%
7,OCCCNc1nccc(-c2c(-c3ccc(F)cc3)nn3cc(C(F)(F)F)ccc23)n1,-1.23%
8,CN(c1ccc(NC(=O)NCCN2CCOCC2)cc1)c1ccnc(Nc2ccc(CS(C)(=O)=O)cc2)n1,8.58%
9,Nc1nccc(-c2c(-c3ccc(F)cc3)ncn2C2CCNCC2)n1,-8.75% and 1.68%
10,CC1(C)CC(n2cnc(-c3ccc(F)cc3)c2-c2ccnc(N)n2)CC(C)(C)N1,2.51%
11,Cn1c(-c2nonc2N)nc2cnccc21,1.71%
12,COc1ccc2ncn(-c3cc(O[C@H](C)c4ccccc4C(F)(F)F)c(C(N)=O)s3)c2c1,-1.49%
13,Cc1c2ccc(N(C)c3ccnc(Nc4cccc(S(N)(=O)=O)c4)n3)cc2nn1C,-0.8%
14,CNC(=O)c1ncccc1Nc1nc(Nc2cc3c(cc2OC)CCCN3C(=O)CN(C)C)nc2[nH]ccc12,1.41%
15,COC(=O)Nc1nc2cc(Oc3ccc(NC(=O)Nc4ccccc4)cc3)ccc2[nH]1,-4.53%

# Molecular target: Non-receptor tyrosine-protein kinase TYK2 (Homo sapiens) (UniProt P29597);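 note: values are mean percent inhibition of TYK2 kinase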
# Settings: at 1 µM
# Non-receptor tyrosine-protein kinase TYK2 (Homo sapiens), sequence (P29597 whole entry): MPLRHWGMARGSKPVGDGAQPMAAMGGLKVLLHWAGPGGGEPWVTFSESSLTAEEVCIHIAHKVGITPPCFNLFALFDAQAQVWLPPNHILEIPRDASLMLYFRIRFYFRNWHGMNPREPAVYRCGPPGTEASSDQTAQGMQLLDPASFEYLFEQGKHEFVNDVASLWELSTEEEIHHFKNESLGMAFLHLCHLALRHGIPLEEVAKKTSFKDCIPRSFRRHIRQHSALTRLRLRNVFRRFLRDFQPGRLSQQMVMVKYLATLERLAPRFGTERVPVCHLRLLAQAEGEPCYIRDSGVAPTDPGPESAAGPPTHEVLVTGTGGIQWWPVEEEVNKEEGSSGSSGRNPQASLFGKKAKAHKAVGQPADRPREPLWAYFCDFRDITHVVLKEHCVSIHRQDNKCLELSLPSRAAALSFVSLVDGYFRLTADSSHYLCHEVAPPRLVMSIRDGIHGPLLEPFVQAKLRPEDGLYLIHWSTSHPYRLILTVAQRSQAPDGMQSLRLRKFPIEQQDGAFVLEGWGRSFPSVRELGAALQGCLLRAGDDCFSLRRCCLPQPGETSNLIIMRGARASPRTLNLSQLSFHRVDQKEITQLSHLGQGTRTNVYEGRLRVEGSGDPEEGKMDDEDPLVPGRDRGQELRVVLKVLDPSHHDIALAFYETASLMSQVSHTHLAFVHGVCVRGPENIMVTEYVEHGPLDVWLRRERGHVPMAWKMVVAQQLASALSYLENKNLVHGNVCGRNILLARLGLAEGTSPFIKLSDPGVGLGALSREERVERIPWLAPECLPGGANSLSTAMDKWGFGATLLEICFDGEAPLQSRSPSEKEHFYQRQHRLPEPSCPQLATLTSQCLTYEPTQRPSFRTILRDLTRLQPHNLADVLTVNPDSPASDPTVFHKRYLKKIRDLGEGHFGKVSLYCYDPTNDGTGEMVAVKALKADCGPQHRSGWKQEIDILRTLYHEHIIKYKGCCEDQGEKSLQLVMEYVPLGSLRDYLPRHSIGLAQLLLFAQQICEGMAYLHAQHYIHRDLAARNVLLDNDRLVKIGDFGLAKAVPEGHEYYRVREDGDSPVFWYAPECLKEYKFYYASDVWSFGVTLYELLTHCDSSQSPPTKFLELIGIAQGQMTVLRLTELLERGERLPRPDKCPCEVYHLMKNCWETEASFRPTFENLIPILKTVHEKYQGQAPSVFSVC
row,Structure (SMILES),inhibition
1,CC1=C(C(=O)Nc2ccc3[nH]nc(C)c3c2)C(c2ccc(C(F)(F)F)cc2)CC(=O)N1 (configuration not stated),37.5%
2,COc1cc(N2CCN(C(C)C)CC2)ccc1Nc1nc(Nc2cccc3ncccc23)c2cc[nH]c2n1,2.42%
3,COc1cc(Nc2ncc(-c3ccccc3)o2)cc(OC)c1,-1.72%
4,COc1cccc(Nc2nccc(-c3cnn4ncccc34)n2)c1,30.3%
5,O=C(Nc1n[nH]c2nnc(-c3cccnc3)cc12)C1CC1,2.04%
6,CN1CCN(Cc2ccc(-c3cc4ncnc(Nc5ccc(OCc6cccc(F)c6)c(Cl)c5)c4s3)o2)CC1,-7.87% and -0.75%
7,CCCNc1cccc(-n2ncc3c(N/N=C/c4ccncc4)ncnc32)c1,4.3%
8,CS(=O)(=O)Nc1ccc(-c2ccc3c(NC(=O)C4CC4)n[nH]c3c2)cc1,-2.13%
9,COc1cccc(-n2ncc3c(N/N=C/c4ccc(C(=O)NCCN(C)C)cc4)ncnc32)c1,5.84%
10,O=C(O[C@H]1CN[C@H](C#Cc2cc3ncnc(Nc4ccc(OCc5cccc(F)c5)c(Cl)c4)c3s2)C1)N1CCOCC1,-3.98%
11,O=C(O[C@H]1CN[C@H](C#Cc2cc3ncnc(Nc4ccc5c(cnn5Cc5ccccc5)c4)c3s2)C1)N1CCOCC1,1.01%
12,CCn1c(-c2nonc2N)nc2cncc(C(=O)NCCNC)c21,-3.99%
13,O=C(O[C@H]1CN[C@H](C#Cc2cc3ncnc(Nc4ccc5c(ccn5Cc5cc(F)ccc5F)c4)c3s2)C1)N1CCOCC1,-1.34%
14,c1ccc(-c2n[nH]cc2-c2ccnc(-c3ccc(OCCn4ccnc4)cc3)c2)nc1,-0.27%
15,COc1cc2c(cc1Nc1nc(Nc3cccc(F)c3C(N)=O)c3cc[nH]c3n1)N(C(=O)CN1CCN(C(C)C)CC1)CC2,-1.21%
16,CNC(=O)c1cncc(/C=C/c2ccccc2C)c1,-3.23%

row,Structure (SMILES),inhibition
1,N#Cc1cccc(Nc2ncc(-c3ccccc3)o2)c1,-1.92%
2,CCN1CCC(C(=O)Nc2n[nH]c3nnc(-c4cccc(F)c4F)cc23)CC1,-3.82%
3,Nc1nonc1-c1nc2cnccc2n1C1CC1,-1.02% and -1.56%
4,O=C1Nc2ccccc2/C1=C1\CCc2cc(O)ccc21,6.88%
5,Fc1ccc(Nc2nccc(-c3c(-c4ccc(C(F)(F)F)cc4)nn4ncccc34)n2)cc1F,-3.25%
6,CCS(=O)(=O)c1ccc(OC)c(Nc2ncc(-c3cccc(F)c3)o2)c1,-2.12%
7,OCCCNc1nccc(-c2c(-c3ccc(F)cc3)nn3cc(C(F)(F)F)ccc23)n1,-1.77%
8,CN(c1ccc(NC(=O)NCCN2CCOCC2)cc1)c1ccnc(Nc2ccc(CS(C)(=O)=O)cc2)n1,-0.59%
9,Nc1nccc(-c2c(-c3ccc(F)cc3)ncn2C2CCNCC2)n1,2.68% and 1.47%
10,CC1(C)CC(n2cnc(-c3ccc(F)cc3)c2-c2ccnc(N)n2)CC(C)(C)N1,0.03%
11,Cn1c(-c2nonc2N)nc2cnccc21,-2.34%
12,COc1ccc2ncn(-c3cc(O[C@H](C)c4ccccc4C(F)(F)F)c(C(N)=O)s3)c2c1,-1.84%
13,Cc1c2ccc(N(C)c3ccnc(Nc4cccc(S(N)(=O)=O)c4)n3)cc2nn1C,-3.19%
14,CNC(=O)c1ncccc1Nc1nc(Nc2cc3c(cc2OC)CCCN3C(=O)CN(C)C)nc2[nH]ccc12,-1.39%
15,COC(=O)Nc1nc2cc(Oc3ccc(NC(=O)Nc4ccccc4)cc3)ccc2[nH]1,-1.49%
